{
  "source": "ChEMBL document CHEMBL5308541",
  "about": "“MAIP: An Open-Source Tool to Enrich High-Throughput Screening Output and Identify Novel, Druglike Molecules with Antimalarial Activity” (ACS Med Chem Lett, 2023)",
  "note": "Out of some 150,000 compounds screened, about 540 (0.36%) showed an effect of 50% or more. For the sample, strong results were picked, then their nearest neighbours and some compounds at random.",
  "data": [
    {"tested_on": "Plasmodium falciparum", "experiment": "Primary screen in NF54 nanoGlo assay, in single point, at 2uM, 72h; a lower Z score goes with more inhibition", "format": "functional, Erythrocyte", "conditions": "timepoint 72 hour", "units": {"% Inhibition": "%"}, "values": [
      {"compound": "COc1ccc2[nH]c(CN3CCC[C@H](N4CCN(c5ccccc5)CC4)C3)c(C)c2c1", "% Inhibition": -4, "Z score": 0.66},
      {"compound": "C[C@@H](c1cccc(-c2nc3cc(C#N)ccc3[nH]2)c1)N(C)C", "% Inhibition": 27, "Z score": -4.6},
      {"compound": "Cc1csc(=O)n1Cc1nnc(C(C)C)o1", "% Inhibition": -8, "Z score": 1.5},
      {"compound": "Cc1cnccc1NCCNCc1nc2ccccc2[nH]1", "% Inhibition": -2, "Z score": 0.37},
      {"compound": "Cc1cnccc1NCCNCc1ccc(OC(C)C)c(Cl)c1", "% Inhibition": 79, "Z score": -17.03},
      {"compound": "CCN1CCN([C@H]2CCN(c3nccc4nccnc34)C2)CC1", "% Inhibition": 2, "Z score": -0.37},
      {"compound": "CCN1CCN([C@H]2CCN(c3ccnc4ccncc34)C2)CC1", "% Inhibition": 96, "Z score": -14.59},
      {"compound": "CCN(C)CC(O)CN1CCC(Oc2cccnc2N2CCCC2)C1", "note": "(stereo not given)", "% Inhibition": -5, "Z score": 1.05},
      {"compound": "COc1ccc2nc(C)cc(NCc3cccc(NC(=O)c4ccco4)c3)c2c1", "% Inhibition": 93, "Z score": -18.52},
      {"compound": "CN(C)Cc1cccc(CCNCc2csc(-c3ccc(C(F)(F)F)cc3)n2)c1", "% Inhibition": 51, "Z score": -11.09},
      {"compound": "CN1CC(=O)N2C[C@@H](NC(=O)c3cccc(-c4ccc(N)nc4)c3)C[C@H]2C1=O", "% Inhibition": -16, "Z score": 2.42},
      {"compound": "Cc1n[nH]nc1C(=O)Nc1ccc2[nH]c(-c3cccc(F)c3)nc2c1", "% Inhibition": 1, "Z score": -0.2},
      {"compound": "Cc1ccc2nc(-c3cccc(NC(=O)c4ccc(OC(F)(F)F)c(Cl)c4)c3)[nH]c2n1", "% Inhibition": 57, "Z score": -12.27},
      {"compound": "N#Cc1ccc(N2C[C@H](COCC3CC3)C3(CCN(Cc4cccc(O)c4)CC3)C2)cc1C(F)(F)F", "% Inhibition": 82, "Z score": -14.34},
      {"compound": "CNC(=O)[C@@H]1CC2(CCN(CC3CCCCC3)CC2)CN1c1ccc(C#N)c(C(F)(F)F)c1", "% Inhibition": -15, "Z score": 2.59}
    ]}
  ]
}
